According to the supplement of paper PMC10127200:
Counter-ions that a name gives are not always drawn.

How the values were obtained:
Test in all cases: Euclidean distance of Cell Painting phenotypic profile (signed KS, 77 features) to DMSO centroid (dimensionless distance); 5 or 10 uM (library dependent); higher = stronger phenotypic change vs DMSO (phenoactivity)
Settings in all cases: 48 h
786-O = tested on: 786-O
Method in brief: (§1)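 Five cancer lines, together with a healthy fibroblast line, received library compounds for 48 h at a library-dependent 10 or 5 uM and 0.1% DMSO final. Harmony then derived 77 features from confocal 20X images (9 fields/well) of the stained cells, scoring each as a signed Kolmogorov-Smirnov statistic against same-plate vehicle wells. After plate-position correction, correlation weighting and replicate averaging at the top dose, phenoactivity was taken as each profile's Euclidean distance to the median vehicle profile.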

A549 = tested on: A549
Method in brief: as §1

DU145 = tested on: DU145
Method in brief: as §1

FB = tested on: FB
Method in brief: as §1

HEPG2 = tested on: HEPG2
Method in brief: as §1

OVCAR4 = tested on: OVCAR4
Method in brief: as §1

| SMILES | Euclidean distance (786-O) | Euclidean distance (A549) | Euclidean distance (DU145) | Euclidean distance (FB) | Euclidean distance (HEPG2) | Euclidean distance (OVCAR4) |
| --- | --- | --- | --- | --- | --- | --- |
| CC(C)(O)CNc1nc(Nc2ccnc(C(F)(F)F)c2)nc(-c2cccc(C(F)(F)F)n2)n1 [Enasidenib (AG-221)] | 1.17 | 0.727 | 1.69 | 1.4 | 1.82 | 1 |
| CC(C)(O)c1ccccc1CC[C@@H](SCC1(CC(=O)O)CC1)c1cccc(/C=C/c2ccc3ccc(Cl)cc3n2)c1 [Montelukast Sodium] | 0.941 | 0.527 | 0.759 | 0.512 | 0.526 | 0.733 |
| COC(=O)c1cc(OC)c2c(c1-c1c(C(=O)OC)cc(OC)c3c1OCO3)OCO2 [Bifendate] | 1.36 | 1.51 | 0.627 | 1.22 | 0.392 | 1.35 |
| Cc1cc(Cn2cnc3c2CC(C(=O)O)N(C(=O)C(c2ccccc2)c2ccccc2)C3)ccc1N(C)C (configuration not stated) | 0.67 | 1.03 | 1.03 | 1.08 | 0.529 | 0.828 |
| NCC(=O)O [Glycine] | 1.61 | 0.971 | 0.929 | 1 | 0.776 | 1.93 |
| CCCCCCCCOc1ccccc1C(=O)Nc1ccc(C(=O)OCC[N+](C)(CC)CC)cc1 [Otilonium Bromide] | 1.03 | 1.09 | 1.91 | 1.24 | 1.11 | 1.03 |
| Cc1c(C(=O)NN2CCCCC2)nn(-c2ccc(Cl)cc2Cl)c1-c1ccc(I)cc1 | 1.16 | 1.17 | 0.842 | 1.03 | 0.6 | 0.903 |
| CC(=O)Oc1cc2c(s1)CCN(C(C(=O)C1CC1)c1ccccc1F)C2 (configuration not stated) [Prasugrel Hydrochloride] | 0.877 | 0.726 | 0.888 | 0.495 | 0.448 | 0.803 |
| Clc1ccc(CCCOCCCN2CCCCC2)cc1 [Pitolisant hydrochloride] | 0.716 | 0.836 | 0.816 | 0.98 | 0.955 | 0.758 |
| CN(C)/N=N/c1[nH]cnc1C(N)=O [Dacarbazine] | 1.42 | 0.981 | 1.94 | 1.25 | 2.73 | 0.871 |
| COc1cc(C(=O)NCc2ccc(OCCN(C)C)cc2)cc(OC)c1OC [Tribenzagan Hydrochloride] | 1.18 | 1.99 | 1.05 | 1.12 | 1.07 | 1.09 |
| Oc1ccc(OCc2ccccc2)cc1 [Monobenzone] | 2.36 | 2.32 | 2.56 | 1.45 | 0.99 | 2.11 |
| CCCC(=O)Nc1cccc(NC(=O)c2ccccc2Br)c1 | 1.43 | 1.02 | 1.04 | 1.14 | 1.27 | 0.946 |
| Cc1nc2cccc(N)c2c(=O)n1C1CCC(=O)NC1=O (configuration not stated) [Avadomide(CC-122)] | 0.872 | 1.22 | 1.16 | 1.02 | 0.382 | 0.966 |
| CC1(C)OC(=O)NC1=O [5.5-Dimethyloxazolidine-2.4-dione] | 0.865 | 0.849 | 1.06 | 1.02 | 0.557 | 0.894 |
| O=C(Nc1cccnn1)N1CCC(=Cc2cccc(Oc3ccc(C(F)(F)F)cn3)c2)CC1 | 1.52 | 1.02 | 1.2 | 0.799 | 1.66 | 1.21 |
| O=C(NCc1c(F)cc(F)cc1F)c1cn2c(c(O)c1=O)C(=O)N1[C@H]3CC[C@H](C3)O[C@@H]1C2 [Bictegravir] | 1.77 | 3.73 | 2.63 | 2.16 | 1.04 | 2.99 |
| C[C@H](CCC(=O)O)[C@H]1CC[C@H]2[C@@H]3C[C@H](O)[C@@H]4C[C@H](O)CC[C@]4(C)[C@H]3CC[C@]12C [Hyodeoxycholic acid (HDCA)] | 1.08 | 0.973 | 0.585 | 0.898 | 0.401 | 1.37 |
| Cc1cnc(NC(=O)C2=C(O)c3ccccc3S(=O)(=O)N2C)s1 [Meloxicam] | 0.664 | 0.746 | 2.37 | 0.881 | 1.84 | 0.784 |
| CC(=O)OCC(COC(C)=O)OC(C)=O [Triacetin] | 1.28 | 0.762 | 1.03 | 1.11 | 1.02 | 0.787 |
| O=c1c(O)c(-c2ccc(O)c(O)c2)oc2cc(O)cc(O)c12 [Quercetin Dihydrate] | 0.703 | 1.01 | 0.731 | 0.799 | 0.874 | 0.868 |
| O=S(=O)(O)c1cc(O)ccc1O [Ethamsylate] | 0.716 | 0.847 | 0.74 | 1.11 | 0.713 | 1.57 |
| CC(C)c1cc(-c2n[nH]c(=O)n2-c2ccc3c(ccn3C)c2)c(O)cc1O [Ganetespib (STA-9090)] | 3.55 | 2.86 | 4.37 | 2.43 | 3.34 | 2.93 |
| CC1(C)CC(=O)c2c(C(F)(F)F)nn(-c3ccc(C(N)=O)c(N[C@H]4CC[C@H](OC(=O)CN)CC4)c3)c2C1 | 3.85 | 3.38 | 3.89 | 3.31 | 3.05 | 2.62 |

| SMILES | Euclidean distance (786-O) | Euclidean distance (A549) | Euclidean distance (DU145) | Euclidean distance (FB) | Euclidean distance (HEPG2) | Euclidean distance (OVCAR4) |
| --- | --- | --- | --- | --- | --- | --- |
| CC(/C=C1\SC(=S)N(CC(=O)O)C1=O)=C\c1ccccc1 [Epalrestat] | 1.29 | 1.2 | 0.915 | 1.45 | 0.723 | 0.848 |
| C#C[C@]1(O)CC[C@H]2[C@@H]3CCc4cc(OC5CCCC5)ccc4[C@H]3CC[C@@]21C [Quinestrol] | 1.6 | 1.26 | 1.69 | 1.48 | 0.902 | 1.67 |
| CCCCc1nc(-c2ccc(OCCCN(CC)CC)cc2)cn1-c1ccc(Oc2ccc(Cl)cc2)cc1 [Azeliragon] | 6.58 | 4.65 | 0.73 | 3.3 | 1.05 | 1.71 |
| CC[C@H](Nc1ncnc2[nH]cnc12)c1oc2ccccc2c(=O)c1-c1cccc(F)c1 [Tenalisib (RP6530)] | 0.975 | 0.66 | 0.791 | 1.47 | 0.466 | 0.678 |
| CCC(C)(C)c1ccc(CC(C)CN2C[C@@H](C)O[C@@H](C)C2)cc1 (some centres not stated) [Amorolfine HCl] | 0.719 | 0.701 | 0.552 | 1.61 | 0.635 | 0.693 |
| CC[C@H]1OC(=O)[C@H](C)[C@@H](O[C@H]2C[C@@](C)(OC)[C@@H](O)[C@H](C)O2)[C@H](C)[C@@H](O[C@@H]2O[C@H](C)C[C@H](N(C)C)[C@H]2O)[C@](C)(O)C[C@@H](C)CN(C)[C@H](C)[C@@H](O)[C@]1(C)O [Azithromycin Dihydrate] | 1.29 | 1.33 | 1.5 | 1.18 | 1.71 | 1.15 |
| C[C@H]1COc2c(N3CCN(C)CC3)c(F)cc3c(=O)c(C(=O)O)cn1c23 [Levofloxacin] | 1.07 | 1.12 | 0.658 | 0.922 | 0.532 | 1.03 |
| CCCCCOC(=O)Nc1nc(=O)n([C@@H]2O[C@H](C)[C@@H](O)[C@H]2O)cc1F [Capecitabine] | 1.77 | 0.754 | 1.15 | 0.899 | 0.821 | 1.23 |
| O=C(Nc1cnn2ccc(N3CCC[C@@H]3c3cc(F)ccc3F)nc12)N1CC[C@H](O)C1 [Larotrectinib (LOXO-101) sulfate] | 0.597 | 0.899 | 1.05 | 0.634 | 0.551 | 1.27 |
| CC(C)(O)[C@H]1CC[C@@](C)([C@H]2[C@@H](O)C[C@@]3(C)[C@@H]4C[C@H](O[C@@H]5O[C@H](CO)[C@@H](O)[C@H](O)[C@H]5O)[C@H]5C(C)(C)[C@@H](O[C@@H]6OC[C@@H](O)[C@H](O)[C@H]6O)CC[C@@]56C[C@@]46CC[C@]23C)O1 [Astragaloside A] | 4.07 | 3.46 | 3.2 | 2.61 | 2.19 | 3.11 |
| O=c1ncccn1[C@@H]1O[C@H](CO)[C@@H](O)[C@H]1O [Zebularine] | 1.2 | 1 | 0.895 | 0.816 | 0.887 | 0.492 |
| CNC[C@H](O)c1ccc(O)c(O)c1 [Epinephrine HCl] | 1.19 | 0.611 | 0.9 | 0.733 | 0.644 | 0.893 |
| Cc1ccc(N(CC2=NCCN2)c2cccc(O)c2)cc1 [Phentolamine Mesylate] | 1.55 | 0.595 | 0.949 | 1.19 | 1.72 | 1.1 |
| O=C(/C=C/c1ccc(O)c(O)c1)c1ccc(O)cc1O [Butein] | 1.56 | 1.3 | 1.12 | 1.51 | 1.5 | 1.12 |
| C[C@H](NC(=O)[C@@H](Cc1ccc2ccccc2c1)NC(=O)[C@@H](C)N)C(=O)N[C@@H](Cc1c[nH]c2ccccc12)C(=O)N[C@H](Cc1ccccc1)C(=O)N[C@@H](CCCCN)C(N)=O | 1.39 | 0.626 | 1.01 | 0.873 | 2.01 | 1.29 |
| O=C1C[C@@H](c2ccc(O[C@@H]3O[C@H](CO)[C@@H](O)[C@H](O)[C@H]3O)cc2)Oc2cc(O)ccc21 [Liquiritin] | 1.07 | 0.817 | 0.781 | 1.59 | 0.642 | 1.16 |
| Cc1cc(C2CCCCC2)n(O)c(=O)c1 [Ciclopirox] | 2.74 | 2.85 | 2.81 | 3.29 | 3.45 | 3.51 |
| C[C@@H](Oc1cc(-c2cnn(C3CCNCC3)c2)cnc1N)c1c(Cl)ccc(F)c1Cl | 3.69 | 4.3 | 3.56 | 5.27 | 4.27 | 4.15 |
| Nc1c2c(nc3ccccc13)CCCC2 [Tacrine HCl] | 0.888 | 0.485 | 0.636 | 1.21 | 0.472 | 1.16 |
| C[C@@H](Nc1cc(F)cc(F)c1)c1cc(C(=O)N(C)C)cc2c(=O)cc(N3CCOCC3)oc12 | 2.04 | 1.94 | 1.72 | 2.79 | 0.984 | 2.9 |
| C[C@H]1C[C@@H]2[C@H]([C@@H](O)C[C@@]3(C)[C@H]2CC[C@]3(O)C(=O)CO)[C@@]2(C)C=CC(=O)C=C12 [Methylprednisolone] | 1.37 | 1.96 | 1.76 | 1.79 | 2.31 | 2.07 |
| COc1cc2c(Oc3ccc4[nH]c(C)cc4c3F)ncnc2cc1OCCCN1CCCC1 [Cediranib (AZD2171)] | 4.22 | 4.27 | 3.51 | 4.47 | 3.58 | 4.53 |
| N#CSc1cc(SC#N)c(N)nc1N | 0.526 | 2.18 | 0.906 | 1.25 | 1.27 | 1.14 |
